The results in this text go back to PubChem BioAssay (EPA / NIEHS).

Conditions in all cases: mRNA level, 48 h; actives raise or lower the signal
Read-out in assay [1]: Cytochrome P450 (CYP2B6), CYP2B6 (gene 1555)
As to the kind of experiment: LTEA_HepaRG_CYP2B6: Life Technologies and Expression Analysis (LTEA) Assay for Cytochrome P450 (CYP2B6) using HepaRG (AID 2283481). The gist of the method: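 Using 48 h treatment of HepaRG cells in serum-free induction medium, concentrations spanned half-log steps from 100 uM in 0.5% DMSO vehicle. CYP2B6 mRNA induction or loss is scored by qRT-PCR against DMSO.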

Read-out in assay [2]: Cytochrome P450 2C19 (Homo sapiens) (UniProt P33261)
Nature of the assay: LTEA_HepaRG_CYP2C19: Life Technologies and Expression Analysis (LTEA) Assay for CYP2C19 using HepaRG (AID 2283482). The gist of the method: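 Human HepaRG liver cells received test chemicals for 48 h (highest 100 uM, half-log dilutions in 0.5% DMSO). CYP2C19 mRNA induction or loss is read by multiplexed qRT-PCR and fitted in both directions versus vehicle.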

Read-out in another assay: CYP2C8 (gene 1558)
Nature of the assay: LTEA_HepaRG_CYP2C8: Life Technologies and Expression Analysis (LTEA) Assay for CYP2C8 using HepaRG (AID 2283483). The gist of the method: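 CYP2C8 expression measured by TaqMan qRT-PCR and normalized to three housekeeping genes. HepaRG cultures were treated for 48 h with an eight-point half-log series topping at 100 uM, vehicle 0.5% DMSO, duplicates; fitted both directions against DMSO.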

Read-out in a further assay: CYP2C9 (gene 1559)
As to the kind of experiment: LTEA_HepaRG_CYP2C9: Life Technologies and Expression Analysis (LTEA) Assay for CYP2C9 using HepaRG (AID 2283484). The gist of the method: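 CYP2C9 transcript level, quantified by TaqMan qRT-PCR against three housekeeping genes, was fitted bidirectionally relative to 0.5% DMSO. HepaRG cultures were treated 48 h, in duplicate, at eight half-log concentrations topping at 100 uM.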

Read-out in the next assay: CYP2E1 (gene 1571)
As to the kind of experiment: LTEA_HepaRG_CYP2E1: Life Technologies and Expression Analysis (LTEA) Assay for CYP2E1 using HepaRG (AID 2283485). The gist of the method: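 Assay uses 48 h exposure of HepaRG hepatic cells, eight concentrations to 100 uM. Expression of CYP2E1 is quantified by TaqMan qRT-PCR with ACTB, GAPDH and POLR2A normalization; curves fitted in both directions relative to vehicle.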

Read-out in another assay: CYP4A11 (gene 1579)
Nature of the assay: LTEA_HepaRG_CYP4A11: Life Technologies and Expression Analysis (LTEA) Assay for CYP4A11 using HepaRG (AID 2283486). The gist of the method: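 Readout is CYP4A11 mRNA induction or suppression (qRT-PCR, ACTB/GAPDH/POLR2A normalization) in human HepaRG cells after 48 h chemical treatment, concentrations to 100 uM in 0.5% DMSO, fitted bidirectionally against vehicle.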

Read-out in assay [3]: Cytochrome P450 3A4 (Homo sapiens) (UniProt P08684)
Nature of the assay: LTEA_HepaRG_CYP3A4: Life Technologies and Expression Analysis (LTEA) Assay for CYP3A4 using HepaRG (AID 2283487). The gist of the method: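 Differentiated HepaRG cells in serum-free induction medium exposed in duplicate for 48 h to 8 half-log concentrations up to 100 uM in 0.5% DMSO. CYP3A4 mRNA measured by qRT-PCR normalized to ACTB, GAPDH and POLR2A; bidirectional fit versus DMSO.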

Read-out in assay [4]: DNA damage-inducible transcript 3 (DDIT3), DDIT3 (gene 1649)
As to the kind of experiment: LTEA_HepaRG_DDIT3: Life Technologies and Expression Analysis (LTEA) Assay for DNA damage-inducible transcript 3 (DDIT3) using HepaRG (AID 2283488). The gist of the method: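 Eight-point concentration-response (100 uM highest, half-log dilutions) in HepaRG, 48 h, duplicate wells. Endpoint: qRT-PCR mRNA, normalized (ACTB, GAPDH, POLR2A), bidirectional fitting with DMSO as baseline.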

Read-out in assay [5]: Pro-epidermal growth factor (Homo sapiens) (UniProt P01133)
As to the kind of experiment: LTEA_HepaRG_EGF: Life Technologies and Expression Analysis (LTEA) Assay for Epidermal growth factor (EGF) using HepaRG (AID 2283489). The gist of the method:
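EGF expression changes in human HepaRG cells are scored by bidirectional fitting relative to 0.5% DMSO controls. Chemicals are tested at eight half-log concentrations up to 100 uM for 48 h in serum-free induction medium.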

Read-out in assay [6]: Early growth response protein 1 (EGR1) transcription factor, EGR1 (gene 1958)
Nature of the assay: LTEA_HepaRG_EGR1: Life Technologies and Expression Analysis (LTEA) Assay for Early growth response protein 1 (EGR1) transcription factor using HepaRG (AID 2283490). The gist of the method: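 EGR1 transcript levels quantified by qRT-PCR (Fluidigm arrays) against three housekeeping genes after 48 h chemical exposure of HepaRG cells. Eight-point half-log series topping at 100 uM, 0.5% DMSO vehicle, analyzed for gain or loss.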

Read-out in assay [7]: Ezrin (EZR), EZR (gene 7430)
Nature of the assay: LTEA_HepaRG_EZR: Life Technologies and Expression Analysis (LTEA) Assay for Ezrin (EZR) using HepaRG (AID 2283491). The gist of the method: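 Differentiated human HepaRG cells, 48 h after plating, were exposed in serum-free induction medium for 48 hours to eight half-log concentrations up to 100 uM in 0.5% DMSO. EZR mRNA was measured by TaqMan qRT-PCR, normalized to ACTB, GAPDH and POLR2A, and fitted bidirectionally against DMSO.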

Read-out in assay [8]: Cytochrome P450 3A7 (Homo sapiens) (UniProt P24462)
As to the kind of experiment: LTEA_HepaRG_CYP3A7: Life Technologies and Expression Analysis (LTEA) Assay for CYP3A7 using HepaRG (AID 2283492). The gist of the method: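 Cells were thawed, plated, cultured 48 h, then treated for a further 48 h with chemicals (eight-point half-log series from 100 uM, 0.5% DMSO). RNA was isolated and CYP3A7 expression quantified by qRT-PCR normalised to ACTB, GAPDH and POLR2A.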

Read-out in assay [9]: Fatty Acid-Binding Protein 1 (FABP1), FABP1 (gene 2168)
As to the kind of experiment: LTEA_HepaRG_FABP1: Life Technologies and Expression Analysis (LTEA) Assay for Fatty Acid-Binding Protein 1 (FABP1) using HepaRG (AID 2283494). The gist of the method: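 FABP1 expression by TaqMan qRT-PCR, normalised to three housekeeping genes, in HepaRG cells after 48 h chemical treatment. Eight-point half-log series topping at 100 uM in 0.5% DMSO, duplicates; gain or loss fitted relative to vehicle.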

Read-out in assay [10]: Cytochrome P450 4A22 (Homo sapiens) (UniProt Q5TCH4)
Nature of the assay: LTEA_HepaRG_CYP4A22: Life Technologies and Expression Analysis (LTEA) Assay for Cytochrome P450 4A22 (CYP4A22) using HepaRG (AID 2283495). The gist of the method:
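Cryopreserved HepaRG cells, plated and cultured 48 h, then switched to serum-free induction medium and treated 48 h (duplicates, up to 100 uM, half-log steps, 0.5% DMSO). Expression change of CYP4A22 was fitted bidirectionally against vehicle.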

Read-out in assay [11]: Cytochrome P450 7A1 (Homo sapiens) (UniProt P22680)
Nature of the assay: LTEA_HepaRG_CYP7A1: Life Technologies and Expression Analysis (LTEA) Assay for Cytochrome P450 7A1 (CYP7A1) using HepaRG (AID 2283496). The gist of the method: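 Using 0.5% DMSO as vehicle and baseline, chemicals were tested in duplicate over an 8-point range from 100 uM on HepaRG cells for 48 h; qRT-PCR signals were normalised to ACTB, GAPDH and POLR2A.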

Read-out in assay [12]: Glutathione S-Transferase (GSTA2), GSTA2 (gene 2939)
As to the kind of experiment: LTEA_HepaRG_GSTA2: Life Technologies and Expression Analysis (LTEA) Assay for Glutathione S-Transferase (GSTA2) using HepaRG (AID 2283497). The gist of the method:
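GSTA2 transcript levels came from Fluidigm TaqMan qRT-PCR normalized to three housekeeping genes, fitted in both directions against DMSO. HepaRG cultures received chemicals for 48 h in serum-free induction medium (0.5% DMSO), 8 half-log concentrations up to 100 uM, duplicate.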

Read-out in assay [13]: Glutamate-cysteine ligase catalytic (GCLC), GCLC (gene 2729)
Nature of the assay: LTEA_HepaRG_GCLC: Life Technologies and Expression Analysis (LTEA) Assay for Glutamate-cysteine ligase catalytic (GCLC) using HepaRG (AID 2283498). The gist of the method: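 Expression by TaqMan qRT-PCR, normalized to three housekeeping genes (ACTB, GAPDH, POLR2A), with up- or down-regulation fitted against DMSO. HepaRG cells dosed in duplicate for 48 h with 8 half-log concentrations up to 100 uM, vehicle 0.5% DMSO.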

Read-out in assay [14]: growth arrest and DNA damage 45 (GADD45G), GADD45G (gene 10912)
Nature of the assay: LTEA_HepaRG_GADD45G: Life Technologies and Expression Analysis (LTEA) Assay for growth arrest and DNA damage 45 (GADD45G) using HepaRG (AID 2283499). The gist of the method: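 Human hepatic HepaRG line treated 48 h with chemicals (eight concentrations, half-log steps from 100 uM); transcript induction or repression of GADD45G scored by qRT-PCR versus DMSO vehicle.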

Read-out in assay [15]: Glutamate-cysteine ligase regulatory (GCLM), GCLM (gene 2730)
As to the kind of experiment: LTEA_HepaRG_GCLM: Life Technologies and Expression Analysis (LTEA) Assay for Glutamate-cysteine ligase regulatory (GCLM) using HepaRG (AID 2283500). The gist of the method: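 In this multiplexed HepaRG gene-expression assay, GCLM mRNA change after 48 h treatment (8 concentrations, max 100 uM) was scored against DMSO by bidirectional curve fitting.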

Each structure is given as a SMILES string. The source made the active and inactive calls. How the source made its calls: active means hit-call score of the fitted dose curve at least 0.9, where 1 is the maximum; inactive means score below 0.9.

Cytochrome P450 3A4 (Homo sapiens), sequence (P08684 whole entry, looked up): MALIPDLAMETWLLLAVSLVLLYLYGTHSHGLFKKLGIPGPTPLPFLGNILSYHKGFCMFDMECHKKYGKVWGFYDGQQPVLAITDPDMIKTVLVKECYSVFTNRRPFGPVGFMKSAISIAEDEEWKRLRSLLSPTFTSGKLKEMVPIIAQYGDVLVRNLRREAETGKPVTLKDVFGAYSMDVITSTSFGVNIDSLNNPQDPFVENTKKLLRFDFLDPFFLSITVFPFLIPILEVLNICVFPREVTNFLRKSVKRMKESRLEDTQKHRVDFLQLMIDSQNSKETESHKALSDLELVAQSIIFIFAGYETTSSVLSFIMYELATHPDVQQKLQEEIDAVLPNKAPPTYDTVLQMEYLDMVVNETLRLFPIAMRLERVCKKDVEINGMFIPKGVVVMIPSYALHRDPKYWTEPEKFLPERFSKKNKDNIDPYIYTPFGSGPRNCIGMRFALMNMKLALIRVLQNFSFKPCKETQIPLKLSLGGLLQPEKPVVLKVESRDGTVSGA
Cytochrome P450 2C19 (Homo sapiens), sequence (P33261 whole entry, looked up): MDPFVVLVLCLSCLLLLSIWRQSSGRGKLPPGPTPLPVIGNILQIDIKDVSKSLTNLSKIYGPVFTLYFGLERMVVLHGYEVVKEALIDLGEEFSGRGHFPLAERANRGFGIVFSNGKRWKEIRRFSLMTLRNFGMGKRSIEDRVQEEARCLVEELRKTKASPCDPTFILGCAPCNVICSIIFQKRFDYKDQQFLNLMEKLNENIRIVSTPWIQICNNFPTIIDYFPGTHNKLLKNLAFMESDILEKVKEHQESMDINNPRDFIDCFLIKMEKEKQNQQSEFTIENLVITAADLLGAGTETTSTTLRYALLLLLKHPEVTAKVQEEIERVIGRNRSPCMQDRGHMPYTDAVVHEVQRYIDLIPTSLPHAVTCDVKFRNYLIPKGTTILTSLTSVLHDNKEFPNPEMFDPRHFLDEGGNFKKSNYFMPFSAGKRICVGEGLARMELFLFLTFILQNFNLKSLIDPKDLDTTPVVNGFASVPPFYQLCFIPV
Cytochrome P450 3A7 (Homo sapiens), sequence (P24462 whole entry, looked up): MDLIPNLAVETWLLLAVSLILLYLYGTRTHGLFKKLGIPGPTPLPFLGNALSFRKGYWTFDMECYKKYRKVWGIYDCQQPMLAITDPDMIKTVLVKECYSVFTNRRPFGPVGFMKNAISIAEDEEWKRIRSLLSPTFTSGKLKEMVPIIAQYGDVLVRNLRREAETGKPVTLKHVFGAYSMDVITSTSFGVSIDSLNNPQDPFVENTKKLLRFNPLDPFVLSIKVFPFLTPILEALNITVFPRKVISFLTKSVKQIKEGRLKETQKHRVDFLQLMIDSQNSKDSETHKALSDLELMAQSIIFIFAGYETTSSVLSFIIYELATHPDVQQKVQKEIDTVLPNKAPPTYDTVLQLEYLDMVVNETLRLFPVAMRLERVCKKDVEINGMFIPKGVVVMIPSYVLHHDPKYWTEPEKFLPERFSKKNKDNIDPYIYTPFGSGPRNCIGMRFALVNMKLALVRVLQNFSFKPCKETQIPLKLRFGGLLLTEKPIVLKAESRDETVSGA

As to `ClC1=C(Cl)[C@]2(Cl)[C@H]3[C@H]([C@@H]4C=C[C@H]3C4)[C@@]1(Cl)C2(Cl)Cl`, the AC50 in assay [1] is 2.2 µM (active); in assay [2] it was 3.63 µM (active); in the assay with CYP2C8 (gene 1558) it was 1.45 µM (active); in the assay with CYP2E1 (gene 1571), 23 µM (active); with CYP4A11 (gene 1579), 29.6 µM (active); in assay [3], 4.36 µM (active). Moreover, the AC50 in [8] was 8.45 µM (active); in assay [9], 6.01 µM (active); in assay [10], 29.1 µM (active); in [11], 19.4 µM (active). For the same molecule, the molecule was classed as inactive (with CYP2C9 (gene 1559); in assay [4]; in assay [5]; in assay [6]; in assay [7]; in [12]). The molecule was called inactive in assay [13] and in [14].

`COC(=O)c1ccccc1N`: the molecule was called inactive (in assay [1]; in assay [2]; with CYP2C8 (gene 1558); in the assay with CYP2C9 (gene 1559); with CYP2E1 (gene 1571); with CYP4A11 (gene 1579)). The call in assay [3], in [4], in [5], in assay [6], in [7] and in assay [8] was inactive. Besides, the call in [9], in [10], in assay [11], in assay [12], in [13] and in [14] was inactive. In addition, the molecule was classed as inactive in assay [15].

As for `Clc1ccc(C(c2ccc(Cl)cc2)C(Cl)Cl)cc1`, the AC50 in assay [1] was 2.87 µM (active); in [2], 7.66 µM (active); with CYP2C8 (gene 1558), 12.7 µM (active); with CYP2E1 (gene 1571), 52.5 µM (active); in the assay with CYP4A11 (gene 1579), 50 µM (active); in [3] it was 10 µM (active). Moreover, the AC50 in assay [8] was 9.55 µM (active); in [9], 54.7 µM (active); in assay [10], 22.4 µM (active); in assay [11] it was 22.5 µM (active). In addition, the molecule was classed as inactive (with CYP2C9 (gene 1559); in assay [4]; in assay [5]; in assay [6]; in [7]; in assay [12]). Besides, the result in [13] and in [14] was inactive.

For the molecule `CO[C@@H]1[C@H](OC(=O)NC(=O)CCl)CC[C@]2(CO2)[C@H]1[C@@]1(C)O[C@@H]1CC=C(C)C`, the concentration at half-maximal activity (AC50) is 0.0683 µM (active) in assay [1] and 1.96 µM (active) in assay [9]. Moreover, the outcome (in assay [2]; with CYP2C8 (gene 1558); with CYP2C9 (gene 1559); with CYP2E1 (gene 1571); with CYP4A11 (gene 1579); in assay [3]) was inactive. In addition, the molecule was classed as inactive in assay [4], in assay [5], in assay [6], in assay [7], in assay [8] and in assay [10]. Moreover, the outcome in [11], in assay [12], in [13], in assay [14] and in [15] was inactive.

A word on the AC50: it is the midpoint of the concentration-response curve, whichever way the signal moves.
